Luc counter: Kinase-Glo luciferase inhibition (counter-screen); Q27757; Kinase-Glo luciferase, ATP luminescence, 8 min; Potency, µM (titrated, usually from 38.3 µM), most hits filed as inhibitors; 200,000 tested, 0.28% active; also: nearly all actives have a fitted effect of over 60% in size
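Recombinant Kinase-Glo luciferase, 10 uM ATP (linear range), luciferin; imidazole pH 7.2 / KCl / MgCl2 / Tween / BSA buffer; 8 min RT; luminescence.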
ELG1 genotoxic: induces genotoxicity in HEK293T cells with luciferase-tagged ELG1. AID 504466. 330,000 tested, 1.3% active. Potency, µM (top dose mostly 46 µM), most hits filed as activators. HEK293T ELG1-luciferase reporter, luminescence, 16 h; also: nearly all actives have a fitted effect of over 60% in size
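Cells (2,000/well) expressing the ELG1-luciferase fusion are dosed by pin tool and kept 16 hr at 37 °C, 5% CO2. Signal comes from ONE-Glo luciferase reagent after 30 min at room temperature.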
NPC1 promoter act: NPC1 promoter activation; Huh7 NPC1 promoter luciferase reporter, 24 h; Potency, µM (series often up to 9.22 µM), hits mostly activators; 320,000 tested, 2.4% active; AID 485313; also: nearly all actives have a fitted effect of over 60% in size
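Luminescence read-out of NPC1 promoter-driven luciferase in stably transfected Huh7 cells; compounds delivered in DMSO and left 24 h at 37C, 5% CO2, qHTS titration format.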
Rab9 prom act: activates the Rab9 promoter; Huh7 Rab9 promoter-luciferase reporter, luminescence, 24 h; Potency, µM (titrated, usually from 9.22 µM), usual class: activators; 320,000 tested, 2.8% active; AID 485297; also: nearly all actives have a fitted effect of over 60% in size
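Stable Rab9-luc Huh7, 1500 cells/well, 2 h settle; cmpd in DMSO, 24 h, 37 °C/5% CO2; luciferase reagent 10 min RT; luminescence.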
SMN2 splice enh: enhancers of SMN2 splice variant expression; Potency, µM (top dose mostly 46.1 µM), usual class: activators; AID 1458; 210,000 tested, 2.8% active; HEK293 SMN2-luciferase splicing reporter, luminescence, 30-36 h; also: nearly all actives have a fitted effect of over 55% in size
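qHTS luciferase splicing reporter: luminescence rises when SMN2 exon 7 is included in transfected HEK293 cells. Compound exposure lasted 30-36 h at 37C, with 4.5 mM final sodium butyrate as control, followed by a ONE-Glo read.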
FLuc modulator: inhibits or activates purified firefly luciferase, miR-21 counter-screen. P08659. purified FLuc, Km substrates, luminescence inhibition. Potency, µM (titrated, usually from 57.5 µM), actives largely listed as inhibitors. 360,000 tested, 6.9% active; also: nearly all actives have a fitted effect of over 55% in size
Target sequence (P08659 whole entry, looked up): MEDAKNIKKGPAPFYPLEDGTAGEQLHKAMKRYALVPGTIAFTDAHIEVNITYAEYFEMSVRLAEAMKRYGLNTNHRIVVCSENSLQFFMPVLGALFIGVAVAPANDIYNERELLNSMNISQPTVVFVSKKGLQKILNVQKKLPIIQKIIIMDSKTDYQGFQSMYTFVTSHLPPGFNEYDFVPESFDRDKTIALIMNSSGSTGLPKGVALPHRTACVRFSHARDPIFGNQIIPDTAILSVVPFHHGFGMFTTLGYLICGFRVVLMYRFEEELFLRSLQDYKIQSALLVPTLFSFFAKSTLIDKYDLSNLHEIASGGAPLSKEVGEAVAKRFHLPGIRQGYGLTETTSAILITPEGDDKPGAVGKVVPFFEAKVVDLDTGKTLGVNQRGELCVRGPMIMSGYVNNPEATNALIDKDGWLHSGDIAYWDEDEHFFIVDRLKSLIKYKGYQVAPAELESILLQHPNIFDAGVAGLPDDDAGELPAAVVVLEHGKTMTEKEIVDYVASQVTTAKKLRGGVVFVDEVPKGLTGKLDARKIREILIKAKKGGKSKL
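Biochemical qHTS of compounds, final roughly 60 µM downward over six points, against 10 nM purified firefly luciferase using Km concentrations of substrates (10 uM D-luciferin, 10 uM ATP) in Tris acetate pH 7.5 buffer; luminescence output.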
Each line names hits and unclear results; the compound was inactive in the other large screens; ! = not active in a repeat. Most compounds without a hit are left out; they make up all but 7.3% or so of the library. Calls follow the shape of the dose curve; as a rule, active = well fitted curve in the direction sought with a large enough effect; inconclusive = small, poorly fitted or top-dose-only effect, or another doubt; inactive = no such curve, though single readings can be large; an effect the other way counts as inactive or inconclusive.

COc1ccc(C2CC(c3ccccc3)=NN2c2ccc(N)cc2)cc1 (centres undefined)	FLuc modulator 9.53µM
Cc1cc(C(=O)CSc2nnc(N)s2)c(C)n1Cc1ccco1	ELG1 genotoxic 1.8µM, NPC1 promoter act 0.45µM, Rab9 prom act 0.45µM, SMN2 splice enh inconclusive, FLuc modulator 3µM
Cc1ccccc1OCCCn1c(CCNC(=O)C2CCCCC2)nc2ccccc21	FLuc modulator inconclusive (no result: Luc counter, ELG1 genotoxic, NPC1 promoter act, Rab9 prom act)
COc1ccc(/C=N/NC(=O)CSc2ccccc2)cc1OC	FLuc modulator 12µM
Cc1cc(=O)[nH]c(N/N=C/c2c(C)nn(-c3ccc(F)cc3)c2Cl)n1	none
CCCCNC(=O)c1ccc2c(=O)n(-c3ccccc3)c(=O)[nH]c2c1	none (no result: Luc counter, ELG1 genotoxic, NPC1 promoter act, Rab9 prom act)
COc1ccc(CCNC(=O)c2cc(-c3ccccc3)nc3ccccc23)cc1OC	FLuc modulator inconclusive (no result: Luc counter, ELG1 genotoxic, NPC1 promoter act, Rab9 prom act)
CCN=C1S/C(=C\c2sccc2C)C(=O)N1CC	ELG1 genotoxic inconclusive, NPC1 promoter act inconclusive, Rab9 prom act inconclusive, FLuc modulator 12µM
Cc1cc(C(=O)COc2cccnc2[N+](=O)[O-])c(C)n1Cc1ccco1	FLuc modulator inconclusive
Cc1ccc(C(=O)NC2CCN(C(=O)Nc3ccccc3)CC2)cc1	none (no result: Luc counter, SMN2 splice enh)
CCn1c(SCC(=O)c2cc(OC)ccc2OC)nnc1C(C)C	none
O=S(=O)(Nc1ccc2nc(-c3ccc(Br)o3)[nH]c2c1)c1ccccc1	NPC1 promoter act 2.82µM, Rab9 prom act 2.82µM, FLuc modulator 15.1µM
Cc1nn(-c2ccccc2)c(Cl)c1/C=N/NC(=O)C1COc2ccccc2O1 (centres undefined)	FLuc modulator 7.57µM
Nc1ccc(C(=O)N/N=C/c2cn(Cc3ccccc3)c3ccccc23)cc1	FLuc modulator 16.9µM (no result: Luc counter, SMN2 splice enh)
Nc1ccccc1C(=O)/C=C/c1ccc2c(c1)OCO2	Luc counter 10µM!, ELG1 genotoxic inconclusive, NPC1 promoter act 3.16µM, Rab9 prom act 3.16µM, SMN2 splice enh inconclusive, FLuc modulator 3.38µM
Cc1cccc(C)c1Nc1nnc(SCc2nc3ccccc3s2)s1	ELG1 genotoxic inconclusive, SMN2 splice enh inconclusive, FLuc modulator 6µM
COc1ccc(Nc2cc(C(=O)NCc3ccco3)c3ccccc3n2)cc1	none
COc1ccc2c(c1)C1=NN(/C(C)=C/C(C)=O)C(c3ccc(F)cc3)C1CC2 (centres undefined)	ELG1 genotoxic inconclusive, FLuc modulator 27µM
O=C(NCCCn1ccnc1)c1cc(-c2ccc(Cl)cc2)nc2ccccc12	FLuc modulator 23.9µM
CCOC(=O)CCc1c(C)c2ccc(OCC(=O)N3CCOCC3)c(C)c2oc1=O	none (no result: Luc counter, SMN2 splice enh)
O=C(COC(=O)c1ccco1)c1ccc(F)cc1	ELG1 genotoxic inconclusive, FLuc modulator 2.7µM (no result: Luc counter, SMN2 splice enh)
CNC(=S)N/N=C/c1c(C)nn(-c2ccccc2)c1Cl	ELG1 genotoxic inconclusive, SMN2 splice enh inconclusive, FLuc modulator inconclusive
CCSC1=C(C#N)C(c2ccc(C)s2)CC(=O)N1 (centres undefined)	FLuc modulator 26.9µM
CN(C(=O)Cc1csc(-c2ccccc2)n1)c1c(N)n(Cc2ccccc2)c(=O)[nH]c1=O	none (no result: Luc counter, SMN2 splice enh)
CC(OC(=O)c1ccc(Br)o1)C(=O)Nc1ccc2c(c1)OCCO2 (centres undefined)	none (no result: Luc counter, SMN2 splice enh, FLuc modulator)
COCC(C)NC(C(=O)Nc1ccc(C)c(Cl)c1)c1ccccc1 (centres undefined)	FLuc modulator inconclusive
COc1cc(NC(=O)c2cc3sccc3n2C)cc(OC)c1	ELG1 genotoxic 5.8µM, SMN2 splice enh 12.6µM, FLuc modulator 8.49µM
COc1ccc(N=Cc2c(O)cc(C)oc2=O)cc1	FLuc modulator 12µM
CC(=O)c1c(C)[nH]c(C(=O)Nc2cc(S(=O)(=O)N3CCCCC3)ccc2C)c1C	none (no result: Luc counter, SMN2 splice enh)
Cc1ccccc1C(=O)Nc1cccc(-c2ccc3nncn3n2)c1	none
CCOC(=O)c1c(C)[nH]c(C(=O)COC(=O)C2(C)CC2(Cl)Cl)c1C (centres undefined)	ELG1 genotoxic inconclusive, NPC1 promoter act inconclusive, Rab9 prom act 3.2µM, FLuc modulator 13µM
COc1ccc(OCc2nnc(SCC(=O)N3CCCCC3)o2)cc1	none (no result: Luc counter, SMN2 splice enh)
